Laboratory results from PubChem BioAssay (NCI).
This is part of a sample that, as a whole, favours compounds with a hit. Of some 83,000 tested, about 20% had one in any assay.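 Single-concentration screen, 48 h exposure, 96-well plates. Endpoint: percent growth. Below 10 = active.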 Activity calls are given as the source filed them.

These molecules were tested on A549/ATCC NSCLC (assay: NCI-60 one-dose screen, 48 h (100 = growth as untreated, 0 = no growth, -100 = all killed)). Conditions: 10 µM unless noted.

Which growth does the source give for `Cc1ccc(NC(=O)NC(=O)CSc2nc3ccccc3nc2C)cc1` here?
The growth was 70.2% (inactive).

`C=CCn1c(=O)c2cnc(Nc3ccc(N4CCN(C)CC4)cc3)nc2n1-c1cccc(C(C)(C)O)n1` was tested. Which growth did it give?
The growth was 15.9% (inactive).

`Clc1ccc2c(NCCNc3nc(N4CCCC4)nc4ccccc34)ccnc2c1` was tested. Which growth did it give?
Its growth is -4.72% (active).

`Clc1ccc(/C=C/c2cc(N3CCOCC3)c3cc(Cl)c(Cl)cc3n2)cc1` was tested. Which growth did it give?
Its growth is 79.9% (inactive).

For `Nc1ncnc2c1ccn2-c1cccc(NC(=O)c2ccc(N3CCOCC3)c(C(F)(F)F)c2)c1`, which growth is on record?
Its growth is 28.1% (inactive).

With `CC12O[C@H](C[C@@H](OC(=O)CCC(=O)O)[C@H]1O)n1c3ccccc3c3c4c(c5c6ccccc6n2c5c31)C(=O)NC4=O` as the molecule, how does the growth read?
The growth was 13.8% (inactive).

What follows are molecules tested on 786-0 renal in the same assay as above. Conditions: 10 µM unless noted.

Which growth does the source give for `C=CCC(=O)N[C@H](/C=C/C(=O)O)Cc1ccc(-c2cc(Cl)cc(Cl)c2)cc1` here?
The growth was 98.4% (inactive).

For `CCN1CCN(c2cc(C)nc(N(CCCNc3ccnc4cc(Cl)ccc34)Cc3cccs3)n2)CC1`, which growth is on record?
Its growth is -71.8% (active).

For `COC(=O)CCCNc1c(-c2c(O)c(O)cc3c(O)c(-c4c(C)cc5c(-c6nc7ccccn7c6NCCCC(=O)OC)c(O)c(O)cc5c4O)c(C)cc23)nc2ccccn12`, which growth is on record?
The growth was 67.6% (inactive).

For `Cn1ncc(Cl)c1-c1cc(C(=O)N[C@H](CN)Cc2ccc(F)c(F)c2)oc1Cl`, which growth is on record?
The growth was -46.7% (active).

With `O=c1[nH]c(N2CCOCC2)nc2scc(-c3ccccc3)c12` as the molecule, how does the growth read?
Its growth is 95.2% (inactive).

How did the growth turn out when `Cc1cc2c(-c3nc4ccccn4c3NC3CCCCC3)c(O)c(O)cc2c(O)c1-c1c(C)cc2c(-c3nc4ccccn4c3NC3CCCCC3)c(O)c(O)cc2c1O` was run?
Its growth is 72.4% (inactive).

How did the growth turn out when `CC(C)C1CCC(C)C(C2(C#N)C(N)=NC(N)=C2C#N)C1=O` (stereo not drawn) was run?
The growth was 106% (inactive).

`Cc1cc(N2CCCC2)nc(N(CCCNc2ccnc3cc(Cl)ccc23)Cc2ccc3c(c2)OCO3)n1` was tested. Which growth did it give?
Its growth is -88.8% (active).

Which growth does the source give for `[2H]C1([2H])[C@H](C)O[C@H](C)C([2H])([2H])N1c1ccc(NC(=O)c2cccc(-c3ccc(OC(F)(F)F)cc3)c2C)cn1` here?
Its growth is 74.1% (inactive).

With `Cc1cc2c(-c3nc4ccccn4c3NC34CC5CC(CC(C5)C3)C4)c(O)c(O)cc2c(O)c1-c1c(C)cc2c(-c3nc4ccccn4c3NC34CC5CC(CC(C5)C3)C4)c(O)c(O)cc2c1O` as the molecule, how does the growth read?
Its growth is -12% (active).

How did the growth turn out when `CC[C@H](Nc1ncnc2nc[nH]c12)c1nc2cccc(F)c2c(=O)n1-c1ccccc1` was run?
The growth was 37.5% (inactive).

Which growth does the source give for `COC(=O)C1=C(C(=O)OC)C23C=C(C)C1C2=C(C)C1(CC1)[C@@](C)(O)C3=O` (stereo partly drawn) here?
Its growth is -20.6% (active).

With `c1ccc2c(c1)CCN(NCCN1CCCC1)C2` as the molecule, how does the growth read?
Its growth is 101% (inactive).

Which growth does the source give for `Cc1cc(N(CCNc2ccnc3cc(Cl)ccc23)Cc2cccs2)nc(Cl)n1` here?
The growth was -97.6% (active).

`COc1cc(-c2nc(C(=O)Nc3ccc(C)cc3)nn2-c2ccc(F)c(F)c2)cc(OC)c1OC` was tested. Which growth did it give?
Its growth is 98.6% (inactive).

For `O=C(Cn1c(=O)ccn(CCCCCCCCOc2ccc(Br)cc2)c1=O)Nc1ccc(Oc2ccc(Cl)cc2)cc1`, which growth is on record?
The growth was 65.7% (inactive).

Which growth does the source give for `Cc1ccc(-c2cc3c(SCC(=O)Nc4cc(C(F)(F)F)ccc4Cl)nccn3n2)cc1` here?
The growth was 54.7% (inactive).

Which growth does the source give for `CCCc1cc2cc(-n3nc(C)c4c3CC(C)(C)CC4=O)cc(NC3CCC(O)CC3)c2c(=O)[nH]1` (stereo not drawn) here?
The growth was 26.1% (inactive).

With `COc1ccc(C(=O)c2cc(OC)c(OC)c(OC)c2)cc1/C=C/C(=O)c1ccc(F)cc1` as the molecule, how does the growth read?
Its growth is 77.4% (inactive).

For `CC(C)=CCc1cc2c(cc1O)C1=C(C(=O)C3=C(C1=O)S(=O)(=O)CCN3)C(C=C(C)C)O2` (stereo not drawn), which growth is on record?
The growth was -12.3% (active).

`CN1CCN(c2nc(NCCNc3ccnc4cc(Cl)ccc34)c3ccccc3n2)CC1` was tested. Which growth did it give?
Its growth is -33.3% (active).

How did the growth turn out when `COc1ccc(CCCc2c3[n+](cc4c(OC)c(OC)ccc24)CCc2cc4c(cc2-3)OCO4)cc1` was run?
The growth was 92.2% (inactive).

Which growth does the source give for `N#Cc1cc2[nH]c3ccc(OC(F)(F)F)cc3c2oc1=O` here?
Its growth is 93.9% (inactive).

Which growth does the source give for `CCN1CCN(CCCN(C[C@H]2Cc3ccccc3CN2)[C@H]2CCCc3cccnc32)CC1` here?
The growth was 83.3% (inactive).

With `Clc1ccc2c(NCCCNCc3ccc4c(c3)OCO4)ccnc2c1` as the molecule, how does the growth read?
The growth was 66.8% (inactive).

`Cc1cc(N2CCOCC2)nc(N(CCNc2ccnc3cc(Cl)ccc23)Cc2cccs2)n1` was tested. Which growth did it give?
The growth was -35.2% (active).

Which growth does the source give for `CCN1CCN(c2cc(C)nc(N(CCCNc3ccnc4cc(Cl)ccc34)Cc3ccc4c(c3)OCO4)n2)CC1` here?
The growth was -80.2% (active).
